An excerpt weighted towards active compounds, which were near 1.7% of everything screened.
IL1B NFkB pot: enhances IL-1B driven NFkB nuclear translocation; HUVEC IL-1B NFkB p65 nuclear translocation imaging; activation, % at 2 µM; hit rate 0.3% among 94,000;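 active = activation above 40%, about the mean plus 3 SD, also judged a hit on visual image review; inconclusive = activation above 40% but not a hit on visual review; inactive = activation not above 40% and no visual hit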;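 note: percent activation is computed from the nuclear over cytoplasmic p65 intensity ratio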
VCAM1 TNFa inh: reduces TNF alpha induced VCAM1 expression in HUVEC | inhibition, % at 2 µM | hit rate 0.48% among 95,000 | AID 802 | HUVEC TNFa-induced VCAM-1 immunofluorescence, high-content imaging;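 active = inhibition above the batch mean plus 3 SD, with images confirmed as a hit by eye, cut at about 37% in these data; inconclusive = inhibition above that limit but hit not confirmed in images; inactive = inhibition not above that limit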
TNFa cytotox: toxic to HUVEC cells under TNF alpha stimulation; cell count reduction, % at 2 µM; HUVEC TNFalpha-stimulated, Hoechst cell count, imaging; hit rate 0.17% among 93,000;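 active = cell count reduction exceeding the screen mean by over 5 SD, scaled to untreated wells per plate, cut at about 78% in these data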;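 note: cells counted after 24 h of TNF alpha exposure following the 1 h pretreatment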
E-sel TNF inh: blocks E-selectin expression induced by TNF alpha | inhibition, % at 2 µM | hit rate 0.71% among 120,000 | AID 1246 | HUVEC TNFa-induced E-selectin immunofluorescence, high content;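 active = inhibition above the batch mean plus 3 SD, and confirmed as a hit on visual image review, cut at about 43% in these data; inconclusive = passes the inhibition cutoff but fails visual image review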
IL1B NFkB inh: blocks IL-1B driven NFkB nuclear translocation in HUVEC cells; hit rate 0.43% among 94,000; inhibition, % at 2 µM; AID 796; HUVEC IL-1B NFkB p65 nuclear translocation imaging;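 active = inhibition above about 30% together with a positive call from visual inspection of the well image, limit read from the data; inconclusive = inhibition above a set limit but visual check negative; inactive = inhibition not above a set limit, visual check negative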;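 note: nuclear over cytoplasmic p65 intensity ratio measured by imaging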
HUVEC tox IL1B: toxic to HUVEC cells under IL-1B stimulation | cell count reduction, % at 2 µM | HUVEC cell count loss, Hoechst imaging, IL-1B stimulated | hit rate 0.41% among 94,000 | AID 845;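 active = cell count reduction more than 3 SD above the screen-wide mean, cut at about 70% in these data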
A number is an active result; n = inactive; u = inconclusive; x = not tested or not shown.

SMILES	IL1B NFkB pot	VCAM1 TNFa inh	TNFa cytotox	E-sel TNF inh	IL1B NFkB inh	HUVEC tox IL1B
O=C(O)c1ccc(-c2ccc(Cl)cc2Cl)o1	n	n	n	60.9	n	n
Cc1ccccc1Cn1c(-c2cncs2)nc2ccccc21	n	n	n	n	n	n
CCN(CC)c1ccc(/C=C(\C#N)c2nc(-c3cccs3)c(NC(C)=O)s2)cc1	x	x	x	n	x	x
Cc1csc2nc(CNS(=O)(=O)c3ccc4c(c3)OCCO4)cn12	n	n	n	n	n	n
O=C(Cn1cccc1C(=O)c1ccccc1)NCc1ccco1	n	n	n	x	n	n
OCCN=C1CCCc2c1[nH]c1ccc(Br)cc21	n	92	n	x	n	n
CCN(CC)c1ccc(N2C(=O)/C(=C/c3cccnc3)SC2=S)cc1	n	n	n	n	n	n
COC(=O)c1sc2cnccc2c1N	n	n	n	x	n	78
Cc1nc2ccccc2n1C(=O)N(C)C	x	x	x	n	x	x
O=C(NCCc1ccncc1)C(F)(F)F	n	n	n	n	72.5	n
COc1cc2c(cc1OC)CN(C(=O)c1ccccc1C(=O)O)CC2	n	n	n	n	n	n
CSc1ccc(/C=N/NC(=O)CN2CCN(Cc3ccccc3Cl)CC2)cc1	x	x	x	n	x	x
CCn1c2ccccc2c2cc(NC(=O)c3cc(OC)cc(OC)c3)ccc21	x	x	x	n	x	x
O=C(NNC(=O)c1ccccc1-n1cccc1)c1ccc(Cl)cc1	n	n	n	54	n	n
CCOC(=O)CSc1cc(CS(=O)(=O)c2ccccc2)nc(-c2ccccc2)n1	n	n	n	n	n	83
O=C(c1cnn2c(C(F)(F)F)cc(-c3ccco3)nc12)N1CCc2ccccc2C1	n	n	n	n	n	n
C=CCN1C(=O)NC(c2ccccc2)(C(F)(F)F)S/C1=C(\C#N)c1nnc(N2CCOCC2)n1-c1ccccc1 (stereo unspecified)	x	x	x	n	x	x
O=C(CN1C(=O)C2CC=CCC2C1=O)Nc1ccc(S(=O)(=O)N2CCOCC2)cc1 (stereo unspecified)	x	x	x	n	x	x
CCc1nnc(-n2nc(C)cc2-c2ccccc2)n1N	n	n	n	n	98	95
COc1cc(N(C)C)c(NC(C)=O)cc1C(=O)O	n	n	n	n	n	85
COCCNC(=S)NC12CC3CC(CC(C3)C1)C2	n	n	n	n	n	n
CCCCNC(=O)C1CCN(C/C(C)=C/c2ccccc2)CC1	n	n	n	n	n	n
Cn1c(N)c(Sc2ccc(F)cc2)c(=O)n(C)c1=O	x	x	x	n	x	x
COCCn1cc(C(=O)c2ccccc2OCC(=O)Nc2cc(C)on2)cc(C#N)c1=O	n	n	n	n	n	n
COc1ccc(N2C(=O)CC(Sc3nnc(-c4ccccc4)o3)C2=O)cc1 (stereo unspecified)	x	x	x	n	x	x
SMILES	IL1B NFkB pot	VCAM1 TNFa inh	TNFa cytotox	E-sel TNF inh	IL1B NFkB inh	HUVEC tox IL1B
C#CCOc1ccc(Br)cc1/C=N/O	n	n	n	n	46	n
C=CCn1c(SCC(=O)c2ccc(OC)cc2)nnc1C(C)NC(=O)c1cccs1 (stereo unspecified)	n	n	n	n	48.8	94.4
Cc1nnc(SCC(=O)Nc2ccc(Cl)cn2)s1	x	x	x	n	x	x
CCCCCOC(=O)Nc1nnc(CCCCC)s1	n	n	n	n	n	90.2
CCOc1ccc(N(Cc2ccccc2F)C2=NC3CS(=O)(=O)CC3S2)cc1 (stereo unspecified)	x	x	x	n	x	x
CCOC(=O)c1ccc(NS(=O)C23CC4CC(CC(C4)C2)C3)cc1 (stereo unspecified)	n	54	n	n	n	n
FCCCOc1ccc(/C=N/OCc2ccc(Cl)cc2)cc1	n	n	n	n	n	n
O=C(Nc1cccc2c1[nH]c1ccccc12)C(F)(F)F	n	n	n	n	n	n
COCCOC(=O)c1c(C)n(C)c2ccc(OC(=O)C3CC3)cc12	n	n	n	n	n	n
Cc1cc(NC(=O)CSc2nnc3c4c(C)c(C)sc4ncn23)no1	n	n	n	69	n	n
COc1ccc(C(=O)OCCNC(=O)c2c(Cl)nc3ccccn23)cc1	n	n	n	60	n	n
C(=C1/CCCC2=C1Nc1ncnn1C2c1ccccc1)/c1ccccc1 (stereo unspecified)	n	n	n	n	37.7	n
COCCN(CC(=O)NCc1ccccc1)C(=O)CCC(=O)Nc1nccs1	41	n	n	n	n	n
CCC(=O)NC(c1ccc([N+](=O)[O-])cc1)c1c(O)ccc2ccccc12 (stereo unspecified)	n	n	n	100	n	n
COc1cccc(/C=N/N=C(\N)c2nonc2N)c1O	x	x	x	n	x	x
CCCCCn1c(=O)[nH]c2cc(C(=O)NCc3ccco3)ccc2c1=O	n	n	n	n	n	n
COc1c(C)cc(Br)cc1C(=O)Nc1cccc(NC(=O)c2ccco2)c1	n	n	n	n	n	87
O=S(=O)(NCCSc1nnc(-c2ccco2)n1-c1ccccc1)c1ccccc1	86.1	n	n	n	n	n
O=C(CN(CC1CCCO1)C(=O)CCC(=O)Nc1nccs1)NCc1ccc2c(c1)OCO2 (stereo unspecified)	n	n	n	100	n	n
Cc1csc(NC(=O)CSc2nnc(-c3ccc(S(=O)(=O)N4CCCC4)cc3)o2)n1	n	73	n	x	n	n
CCc1ccc(C(C(=O)NC2CCCCC2)N(C(=O)CNC(=O)c2ccco2)c2cccnc2)cc1 (stereo unspecified)	n	n	n	n	n	n
Cc1nn(-c2ccccc2)c(Cl)c1C(=O)Nc1nnc(C2CCCCC2)s1	n	n	n	n	n	n
Cc1cccc2cc(C#N)c(SCC(=O)N3CCC(C)CC3)nc12	n	n	n	n	n	n
CCOC(=O)c1ccc2nc(C)cc(Nc3cccc(C(=O)O)c3)c2c1	x	x	x	n	x	x
Cc1cc(OCC[N+]2(C)CCCCC2)nc2ccccc12	n	n	n	x	n	n
SMILES	IL1B NFkB pot	VCAM1 TNFa inh	TNFa cytotox	E-sel TNF inh	IL1B NFkB inh	HUVEC tox IL1B
CCCCCOCC(O)CCC(=O)NN (stereo unspecified)	n	n	n	n	n	n
CNC(=O)c1sc(-c2ccccc2)nc1C	n	n	n	n	n	n
Cn1c(=N)n(CC(O)c2cccc3ccccc23)c2ccccc21 (stereo unspecified)	n	n	83.0	x	n	n
CSc1nc(=O)n2cc(C)ccc2n1	x	x	x	64	x	x
COc1cc2[nH]c(=O)n(CCC(=O)N3CCN(c4cc(Cl)ccc4C)CC3)c(=O)c2cc1OC	n	n	n	n	n	83
COc1ccc(N(C(=O)CNC(=O)c2cccs2)C(C(=O)NCC2CCCO2)c2ccccc2)cc1OC (stereo unspecified)	x	x	x	n	x	x
COc1ccc(/C(O)=C2/C(=O)C(=O)N(CCN(C)C)C2c2ccc(OC)c(OC)c2)c(C)c1 (stereo unspecified)	n	x	x	x	39	n
COC(=O)c1ccccc1Sc1c(/C=N/OC(=O)c2ccccc2)c(C(F)(F)F)nn1C	n	n	n	n	44	n

Assay outcomes deposited in PubChem BioAssay by Columbia University Molecular Screening Center.
